According to PubChem BioAssay:
Inconclusive results are not listed. For some of these results: Potency and affinity values are given separately. Activity calls are given as the source filed them. Unless noted, no rule for the calls is given here. Numbered stars: 1 amine (or outer) side, 2 acyl side, 3 side chain; on linkers, the order of the positions; unused ones are H or OH. Bridge positions count the residues as written; N and C are the ends. Square brackets hold non-standard residues; d marks the D form. Peptide text beside a SMILES is read from it. I, II: the chains in the order shown. Actinocin(9to1) = Cc1c2oc3c(C)ccc(C(=O)[*:1])c3nc-2c(C(=O)[*:2])c(N)c1=O; NMeV = CN[CH](C(=O)O)C(C)C; Sar = CNCC(=O)O

Legend:
[1] = target: ATP-dependent translocase ABCB1 (Homo sapiens) (UniProt P08183); assay: P-glycoprotein substrate transport blockade – cell-based (AID 377; in the data active = fluorescence slope change above about 50%); conditions: MDR1-expressing cells, fluorescent substrate accumulation slope; stronger effect = higher value; concentration not given here
[2] = compounds altering circadian rhythm period length – cell-based, LOPAC library, luminescence reporter (AID 2774); conditions: circadian reporter cells, at 7 µM, actives lie on both sides;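 also: values are relative to mean of DMSO wells on each plate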
[3] = system: Hepatitis C virus NS3 helicase; assay: blockers of NS3h binding to ssDNA – biochemical, fluorescence polarization, LOPAC1280 library, primary screen (AID 687035; in the data active = inhibition above about 37%); conditions: Purified HCV NS3 helicase, Cy5-dT15 ssDNA binding fluorescence polarization; stronger effect = higher value; concentration not given here
[4] = compounds altering Cy5-DNA-NS3h complex signal – biochemical, LOPAC1280, artefact control for HCV NS3 helicase inhibitor project (AID 687037); conditions: Cy5-DNA-NS3h complex fluorescence interference counterscreen
[5] = blockers of cellular phospholipid synthesis – cell-based, LOPAC library, screen 4, primary screen (AID 1347384); conditions: animal cells, phospholipid biosynthesis inhibition screen; at 10 µM
[6] = viability loss in pontine glioma line – cell-based, SU-DIPG-XIII, MIPE4.0, CellTiter-Glo, qHTS, dose response (AID 1347061; cut-off not given, nearly all actives have AC50 up to about 37 µM;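 also: cells exposed to compound for 48 hours before readout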); conditions: CellTiter-Glo ATP luminescence
[7] = viability loss in pontine glioma line – cell-based, JHH-DIPG-1, MIPE4.0, CellTiter-Glo, qHTS, dose response (AID 1347062; cut-off not given, nearly all actives have AC50 up to about 27 µM;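 as to AC50: cells exposed to compound for two days before readout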); conditions: JHH-DIPG-1 viability, CellTiter-Glo ATP luminescence
[8] = viability loss in pontine glioma line – cell-based, SU-DIPG-IV, MIPE4.0, CellTiter-Glo, qHTS, dose response (AID 1347063; cut-off not given, nearly all actives have AC50 up to about 30 µM;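 also: compound exposure lasted 48 hours before the viability readout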); conditions: CellTiter-Glo ATP luminescence
[9] = viability loss in pontine glioma line – cell-based, SU-DIPG-XIII, MIPE5.0, CellTiter-Glo, qHTS, dose response (AID 1347064; cut-off not given, nearly all actives have AC50 up to about 23 µM;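 as to AC50: cells exposed to compound for 48 hours before the viability read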); conditions: CellTiter-Glo ATP luminescence
[10] = viability loss in pontine glioma line – cell-based, SU-DIPG-XXV, MIPE5.0, CellTiter-Glo, qHTS, dose response (AID 1347065; cut-off not given, nearly all actives have AC50 up to about 26 µM;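 also: cells exposed to compound for 48 hours before ATP readout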); conditions: CellTiter-Glo ATP luminescence
[11] = growth inhibition of DIPG cells – cell-based, MIPE4.0 library, CellTiter-Glo luminescence, qHTS (AID 1347066; cut-off not given, nearly all actives have AC50 up to about 30 µM;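 also: cells exposed to compound for 48 hours before readout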); conditions: SU-DIPG-VI viability, CellTiter-Glo ATP luminescence
[12] = JHH-DIPG-1 glioma cell viability, MIPE5.0 library, CellTiter-Glo luminescence, qHTS (AID 1347067; cut-off not given, nearly all actives have AC50 up to about 26 µM;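 also: cells exposed to compound for 48 hours before readout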); conditions: JHH-DIPG-1 glioma viability, CellTiter-Glo ATP luminescence
[13] = growth inhibition of DIPG cells – cell-based, MIPE5.0 library, qHTS (AID 1347068; cut-off not given, nearly all actives have IC50 up to about 30 µM;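 as to IC50: cells exposed to compound for 48 hours before viability readout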); conditions: SU-DIPG-XXV viability
[14] = blockers of polyQ-driven CASP3 activation – cell-based (AID 1583); conditions: polyglutamine-induced caspase-3 activation, cell assay; stronger effect = higher value;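 tested at 10 µM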
[15] = yeast 75Q aggregation reduction – 75Q-TubU reporter (AID 1593); conditions: Yeast 75Q polyglutamine aggregation reporter
[16] = restoration of touch response, mutant HTT neurons – whole organism, C. elegans mechanosensory neurons, N-terminal huntingtin (AID 1599); conditions: C. elegans polyQ-huntingtin mechanosensory neurons, stronger effect = higher value
[17] = blockers of cytochrome c efflux from mitochondria – biochemical, purified mitochondria (AID 1603); conditions: stronger effect = lower value;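 also: mouse liver mitochondria challenged with calcium chloride; signal normalized to the plate average as 100%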
[18] = polyglutamine aggregate formation blockers (AID 1604); conditions: polyglutamine-induced protein aggregation inhibition assay; stronger effect = higher value; tested at 2.5 µM
[19] = target: Mitogen-activated protein kinase 7 (Homo sapiens) (UniProt Q13164); assay: Gal4-ERK5 driven luciferase induction – cell-based, HTS, primary screen (AID 1508626;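 active = luciferase signal above three times the same-plate solvent-only control wells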;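 also: luciferase driven by Gal4-ERK5 fusion binding five Gal4 sites before minimal TATA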); conditions: HeLa Gal4-ERK5 transactivation, 18 h, at 5 µM, stronger effect = higher value
[20] = compounds altering HSF1 focus formation in cells – imaging, Selleck Cancer Library (AID 1347162; in the data active = plate-normalised HSF1 focus index below about 0.46); conditions: human cells, HSF1 nuclear foci imaging, at 10 µM; SSMD: measured here: HSF1 foci SSMD mean; cell count: measured here: cell number; plate-normalised HSF1 focus index: stronger effect = lower value

Chain of ATP-dependent translocase ABCB1 (Homo sapiens) (P08183 whole entry, looked up): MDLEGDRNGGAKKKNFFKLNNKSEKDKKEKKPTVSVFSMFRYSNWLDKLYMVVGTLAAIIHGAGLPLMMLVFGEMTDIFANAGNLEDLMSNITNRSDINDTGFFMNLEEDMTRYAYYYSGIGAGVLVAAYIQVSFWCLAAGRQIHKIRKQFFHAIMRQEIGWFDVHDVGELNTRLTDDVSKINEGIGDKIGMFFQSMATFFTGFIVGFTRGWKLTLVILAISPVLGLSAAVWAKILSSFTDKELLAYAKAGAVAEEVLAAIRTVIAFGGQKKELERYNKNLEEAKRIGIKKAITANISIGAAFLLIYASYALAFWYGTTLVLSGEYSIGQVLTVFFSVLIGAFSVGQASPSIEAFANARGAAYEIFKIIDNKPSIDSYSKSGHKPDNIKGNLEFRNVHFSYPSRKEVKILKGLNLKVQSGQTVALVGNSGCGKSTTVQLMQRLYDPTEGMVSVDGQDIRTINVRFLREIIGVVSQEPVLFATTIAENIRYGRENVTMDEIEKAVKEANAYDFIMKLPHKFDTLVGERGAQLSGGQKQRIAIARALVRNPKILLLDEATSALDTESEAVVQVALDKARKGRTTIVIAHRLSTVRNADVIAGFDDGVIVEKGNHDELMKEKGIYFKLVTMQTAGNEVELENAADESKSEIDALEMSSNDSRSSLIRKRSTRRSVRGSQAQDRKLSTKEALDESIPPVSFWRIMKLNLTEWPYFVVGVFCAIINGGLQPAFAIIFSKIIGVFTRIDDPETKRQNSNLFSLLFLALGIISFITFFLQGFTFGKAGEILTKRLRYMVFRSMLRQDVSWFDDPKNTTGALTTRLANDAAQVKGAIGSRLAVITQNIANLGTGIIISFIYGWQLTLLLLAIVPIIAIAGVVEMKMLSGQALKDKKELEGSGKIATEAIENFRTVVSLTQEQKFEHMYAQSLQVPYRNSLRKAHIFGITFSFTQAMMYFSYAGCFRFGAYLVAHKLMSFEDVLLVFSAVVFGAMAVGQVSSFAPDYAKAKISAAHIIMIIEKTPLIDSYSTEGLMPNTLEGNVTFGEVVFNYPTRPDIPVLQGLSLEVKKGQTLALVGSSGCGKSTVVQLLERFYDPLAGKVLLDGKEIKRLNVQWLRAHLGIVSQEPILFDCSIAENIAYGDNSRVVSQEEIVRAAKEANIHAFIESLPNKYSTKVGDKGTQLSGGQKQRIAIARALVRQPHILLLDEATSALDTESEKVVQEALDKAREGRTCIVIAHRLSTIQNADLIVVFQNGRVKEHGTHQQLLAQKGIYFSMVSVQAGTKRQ
Chain of Mitogen-activated protein kinase 7 (Homo sapiens) (Q13164 whole entry, looked up, the tested form may be a part): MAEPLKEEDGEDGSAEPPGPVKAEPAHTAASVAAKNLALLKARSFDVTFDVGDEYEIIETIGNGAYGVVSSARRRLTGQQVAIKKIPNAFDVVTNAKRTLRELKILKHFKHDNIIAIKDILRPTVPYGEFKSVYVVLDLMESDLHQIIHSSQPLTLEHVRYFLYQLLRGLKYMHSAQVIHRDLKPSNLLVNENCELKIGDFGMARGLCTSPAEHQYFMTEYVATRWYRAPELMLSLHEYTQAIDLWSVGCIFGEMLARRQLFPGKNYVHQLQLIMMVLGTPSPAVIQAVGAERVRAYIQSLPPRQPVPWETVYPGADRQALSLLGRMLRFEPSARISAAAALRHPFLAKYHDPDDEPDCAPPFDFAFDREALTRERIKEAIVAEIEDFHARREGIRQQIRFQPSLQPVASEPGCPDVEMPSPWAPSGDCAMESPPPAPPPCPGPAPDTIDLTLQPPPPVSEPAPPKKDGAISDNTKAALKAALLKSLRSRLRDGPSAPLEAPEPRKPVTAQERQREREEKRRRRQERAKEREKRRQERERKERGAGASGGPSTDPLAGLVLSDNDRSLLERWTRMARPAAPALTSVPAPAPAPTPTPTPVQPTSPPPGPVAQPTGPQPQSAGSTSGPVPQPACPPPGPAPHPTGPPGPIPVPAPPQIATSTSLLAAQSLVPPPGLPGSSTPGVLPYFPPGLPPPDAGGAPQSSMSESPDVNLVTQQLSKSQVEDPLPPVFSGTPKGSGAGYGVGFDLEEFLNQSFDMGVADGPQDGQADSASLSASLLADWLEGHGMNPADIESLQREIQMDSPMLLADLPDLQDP

## CC(C(O)c1ccc(O)cc1)N1CCC(Cc2ccccc2)CC1 (stereo unspecified)
[1]
  fluorescence slope change: 23.8% (inactive)
[2]
  period change: 0.3 h (inactive)
[3]
  inhibition: -4% (inactive)
[4]
  fluorescence ratio (interference): 0.9 (inactive)
[5]
  outcome: inactive

## CN(C)[C@@H]1C(=O)C(C(=O)NCN2CCCC2)=C(O)[C@@]2(O)C(=O)C3=C(O)c4c(O)cccc4[C@@](C)(O)C3CC12 (stereo partly specified)
[1]
  fluorescence slope change: 66.4% (active)

## Cc1c2oc3c(C)ccc(C(=O)NC4C(=O)NC(C(C)C)C(=O)N5CCCC5C(=O)N(C)CC(=O)N(C)C(C(C)C)C(=O)OC4C)c3nc-2c(C(=O)NC2C(=O)NC(C(C)C)C(=O)N3CCCC3C(=O)N(C)CC(=O)N(C)C(C(C)C)C(=O)OC2C)c(N)c1=O (stereo unspecified) (I: TVP[Sar][NMeV] / II: TVP[Sar][NMeV]; ester I:1-I:C, II:1-II:C; linker I:N-II:N via Actinocin(9to1); configuration not given here)
[6]
  outcome: inactive
[7]
  outcome: inactive
[8]
  outcome: inactive
[9]
  AC50: 3.62 nM (active)
[10]
  AC50: 18.2 nM (active)
[11]
  outcome: inactive
[12]
  AC50: 6.45 nM (active)
[13]
  IC50: 0.0723 µM (active)

## c1ccc(-c2ccccn2)nc1
[2]
  period change: -0.19 h (inactive)
[3]
  inhibition: -3% (inactive)
[4]
  fluorescence ratio (interference): 1 (inactive)
[5]
  outcome: inactive

## C=C1/C(=C\C=C2/CCC[C@]3(C)[C@@H]([C@H](C)CCCC(C)(C)O)CC[C@@H]23)C[C@@H](O)C[C@@H]1O
[7]
  AC50: 2350 nM (active)
[8]
  AC50: 3320 nM (active)
[9]
  outcome: inactive
[10]
  outcome: inactive
[11]
  AC50: 16.6 µM (active)
[13]
  IC50: 23.5 µM (active)

## O=C(OC1C[C@@H]2CC3C[C@H](C1)N2CC3=O)c1c[nH]c2ccccc12 (stereo partly specified)
[5]
  outcome: inactive

## CCC[C@@H]1C[C@@H](C(=O)N[C@H]([C@@H](C)O)[C@H]2O[C@H](SC)[C@H](O)[C@@H](O)C2O)N(C)C1 (stereo partly specified)
[1]
  fluorescence slope change: 65% (active)

## CO[C@H]1O[C@@H]2O[C@@]3(C)CC[C@H]4[C@H](C)CC[C@@H]([C@H]1C)[C@@]24OO3
[6]
  outcome: inactive
[7]
  outcome: inactive
[8]
  outcome: inactive
[9]
  outcome: inactive
[10]
  outcome: inactive
[11]
  outcome: inactive
[12]
  outcome: inactive
[13]
  outcome: inactive

## CN(C)CC/C=C1/c2ccccc2COc2ccccc21
[14]
  inhibition: -9.13%
[15]
  score: 1.4
[16]
  rescue above control: 2.19
[17]
  cytochrome c release ratio: 0.69
[18]
  inhibition of aggregation: 92.3%

## CCN(CC)CCOc1ccc(C(=C(Cl)c2ccccc2)c2ccccc2)cc1
[19]
  luciferase signal: 68 AU (inactive)

## CCC(=O)NS(=O)(=O)c1ccc(-c2c(-c3ccccc3)noc2C)cc1
[10]
  outcome: inactive
[12]
  outcome: inactive
[13]
  outcome: inactive

## C[C@]12C=CC(=O)C=C1CC[C@@H]1[C@@H]2[C@@H](O)C[C@@]2(C)[C@H]1CC[C@]2(O)C(=O)COC(=O)CCC(=O)O
[19]
  luciferase signal: 80 AU (inactive)

## CN1CCN2c3ncccc3Cc3ccccc3C2C1 (stereo unspecified)
[6]
  outcome: inactive
[7]
  outcome: inactive
[9]
  outcome: inactive
[10]
  outcome: inactive
[11]
  outcome: inactive
[12]
  outcome: inactive
[13]
  outcome: inactive

## CN1CCc2cc(Cl)c(O)cc2[C@@H](c2ccccc2)C1
[2]
  period change: 0.17 h (inactive)
[3]
  inhibition: -1% (inactive)
[4]
  fluorescence ratio (interference): 1 (inactive)
[5]
  outcome: inactive

## CC(=O)N1CCN(c2ccc(OC[C@H]3CO[C@](Cn4ccnc4)(c4ccc(Cl)cc4Cl)O3)cc2)CC1
[2]
  period change: -0.195 h (inactive)
[3]
  inhibition: -5% (inactive)
[4]
  fluorescence ratio (interference): 1 (inactive)
[7]
  AC50: 23500 nM (active)
[5]
  outcome: inactive
[19]
  luciferase signal: 40 AU (inactive)

## CC(C)N=c1cc2n(-c3ccc(Cl)cc3)c3ccccc3nc-2cc1Nc1ccc(Cl)cc1
[1]
  fluorescence slope change: 72.8% (active)
[19]
  luciferase signal: 104 AU (inactive)

## CC[C@]1(O)CC2CN(CCc3c([nH]c4ccccc34)[C@@](C(=O)OC)(c3cc4c(cc3OC)N(C)[C@H]3[C@@](O)(C(N)=O)[C@H](O)[C@]5(CC)C=CCN6CC[C@]43[C@@H]65)C2)C1 (stereo partly specified)
[7]
  AC50: 46.9 nM (active)

## COc1cc([C@@H]2c3cc4c(cc3[C@@H](O[C@@H]3O[C@@H]5CO[C@@H](C)O[C@H]5[C@H](O)[C@H]3O)[C@H]3COC(=O)[C@H]23)OCO4)cc(OC)c1O
[6]
  outcome: inactive
[7]
  outcome: inactive
[9]
  outcome: inactive
[11]
  outcome: inactive
[12]
  outcome: inactive
[13]
  outcome: inactive
[20]
  SSMD: -0.198
  cell count: 6820
  plate-normalised HSF1 focus index: 0.99 (inactive)
[19]
  luciferase signal: 48 AU (inactive)

## C#C[C@]1(O)CC[C@H]2[C@@H]3CCC4=Cc5oncc5CC4(C)[C@H]3CCC21C (stereo partly specified)
[2]
  period change: 0.035 h (inactive)
[3]
  inhibition: 0% (inactive)
[4]
  fluorescence ratio (interference): 1 (inactive)
[5]
  outcome: inactive

## COc1cccc2c1C(=O)c1c(O)c3c(c(O)c1C2=O)C[C@@](O)(C(=O)CO)C[C@@H]3O[C@H]1C[C@H](N)[C@@H](O)[C@H](C)O1
[7]
  AC50: 372 nM (active)
[8]
  AC50: 833 nM (active)
[9]
  AC50: 833 nM (active)
[10]
  AC50: 1180 nM (active)
[11]
  AC50: 4.18 µM (active)
[12]
  AC50: 2350 nM (active)
[13]
  IC50: 9.34 µM (active)
[20]
  SSMD: -16.4
  cell count: 7260
  plate-normalised HSF1 focus index: 0.155 (active)
[19]
  luciferase signal: 20 AU (inactive)

## CN1[C@@H](CC(=O)c2ccccc2)CCC[C@H]1C[C@H](O)c1ccccc1
[2]
  period change: -0.145 h (inactive)
[3]
  inhibition: 0% (inactive)
[4]
  fluorescence ratio (interference): 1 (inactive)
[5]
  outcome: inactive

## COc1cccc2c1C(=O)c1c(O)c3c(c(O)c1C2=O)C[C@@](O)(C(C)=O)C[C@@H]3OC1CC(N)C(O)C(C)O1 (stereo partly specified)
[1]
  fluorescence slope change: 95.8% (active)

## CC[C@]1(O)CC2CN(CCc3c([nH]c4ccccc34)[C@@](C(=O)OC)(c3cc4c(cc3OC)N(C=O)[C@H]3[C@@](O)(C(=O)OC)[C@H](OC(C)=O)[C@]5(CC)C=CCN6CC[C@]43[C@@H]65)C2)C1 (stereo partly specified)
[20]
  SSMD: 1.41
  cell count: 6460
  plate-normalised HSF1 focus index: 1.08 (inactive)

## CCCCC[C@H](O)/C=C/[C@H]1[C@H](O)CC(=O)[C@@H]1CCCCCCC(=O)O
[6]
  outcome: inactive
[7]
  outcome: inactive
[8]
  outcome: inactive
[10]
  outcome: inactive
[11]
  outcome: inactive
[12]
  outcome: inactive
[13]
  outcome: inactive

## CC(=O)SCC(Cc1ccccc1)C(=O)NCC(=O)OCc1ccccc1 (stereo unspecified)
[1]
  fluorescence slope change: 12.8% (inactive)
[7]
  AC50: 469 nM (active)
[8]
  AC50: 833 nM (active)
[9]
  outcome: inactive
[10]
  outcome: inactive
[12]
  outcome: inactive
[13]
  outcome: inactive

## CO/N=C(/C(=O)N[C@@H]1C(=O)N2C(C(=O)O)=C(COC(N)=O)CS[C@H]12)c1ccco1
[1]
  fluorescence slope change: -2.3% (inactive)

## Nc1nc2ccc(Cl)cc2c2nc(-c3ccco3)nn12
[2]
  period change: 0.275 h (inactive)
[3]
  inhibition: -2% (inactive)
[4]
  fluorescence ratio (interference): 1 (inactive)
[5]
  outcome: inactive

## CN1CCN(c2nc3cc(C(F)(F)F)ccc3n3cccc23)CC1
[2]
  period change: -0.085 h (inactive)
[3]
  inhibition: -3% (inactive)
[4]
  fluorescence ratio (interference): 1 (inactive)
[5]
  outcome: inactive

## COCC1=C(C(=O)OC(C)OC(=O)OC(C)C)N2C(=O)[C@@H](NC(=O)/C(=N\OC)c3csc(N)n3)[C@H]2SC1 (stereo partly specified)
[19]
  luciferase signal: 40 AU (inactive)
